{
  "source": "the supplement of paper PMC3342239",
  "note": "Counter-ions that a name gives are not always drawn.",
  "data": [
    {"test_system": "Saccharomyces cerevisiae", "test": "fraction of cells in G1 phase (DNA content, flow cytometry); higher = more cells with unreplicated DNA (G1 delay)", "details": "temperature: 30 C; YPD; JTY2953 pdr5 snq2 (sensitized); drug added to: cultures diluted from stationary phase; 6-7 h", "method_in_brief": "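S. cerevisiae in YPD at 30°C was dosed with library drugs, using a final 20 µg/ml for sensitized JTY2953 diluted 1∶200 from overnight and fixed at 6–7 h, or dosing dividing JTY2953 (fixed at 6 h) and BY4741 (fixed at 4.33 h). Ethanol-fixed, SYTOX Green-stained cells were read by flow cytometry (10,000 events). The G1 fraction is taken as the Dean-Jett-Fox G1 peak area divided by the G1 and G2/M areas combined.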", "values": [
      {"smiles": "NCCCC(O)(P(=O)(O)O)P(=O)(O)O", "note": "[Alendronate] (80.6158 µM)", "fraction of cells in G1 phase": 0.456},
      {"smiles": "NC12CC3CC(CC(C3)C1)C2", "note": "[Amantadine HCl] (106.553 µM)", "fraction of cells in G1 phase": 0.505},
      {"smiles": "O=C(O)c1cccnc1Nc1cccc(C(F)(F)F)c1", "note": "[Niflumic acid] (70.8657 µM)", "fraction of cells in G1 phase": 0.505},
      {"smiles": "C[C@@H](O)[C@@H]1NC(=O)[C@H](CCCCN)NC(=O)[C@@H](Cc2c[nH]c3ccccc23)NC(=O)[C@H](Cc2ccccc2)NC(=O)[C@@H](NC(=O)[C@H](N)Cc2ccccc2)CSSC[C@@H](C(=O)N[C@H](CO)[C@@H](C)O)NC1=O", "note": "[Octreotide] (19.6221 µM)", "fraction of cells in G1 phase": 0.478},
      {"smiles": "CCN1CCC[C@H]1CNC(=O)c1cc(S(N)(=O)=O)ccc1OC", "note": "[Sulpiride s (-)] (58.5768 µM)", "fraction of cells in G1 phase": 0.482}
    ]}
  ]
}
